{
  "source": "PubChem BioAssay AID504832",
  "about": "(National Center for Advancing Translational Sciences (NCATS), 2011)",
  "note": "Out of some 310,000 compounds screened, about 18,000 (5.8%) were called active. Not shown: some 22% with an inconclusive outcome. The call rests on the fitted dose curve; in most records, active means well fitted inhibition curve with a large enough effect; inconclusive means small, poorly fitted or top-dose-only effect, or another doubt; inactive means no such curve, though single readings can be large or run the other way. The entries come from a sample that favours actives as a whole. On the % scale 0 is the no-effect control and ±100 the full control effect; potency means the concentration at half of the fitted maximal effect.",
  "data": [
    {"assay": "Primary qHTS for delayed death inhibitors of the malarial parasite plastid, 48 hour incubation", "details": "P. falciparum luciferase growth in erythrocytes; series mostly up to 28.7 µM; activity change, negative = inhibition: at the top concentration", "summary_of_the_method": "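Erythrocytes infected with P. falciparum carrying an integrated firefly luciferase reporter (2% hematocrit, 0.1% parasitemia final) were exposed to compounds in RPMI 1640 with 0.5% Albumax at 37 C, 5% CO2. Growth inhibition was scored as reduced luminescence.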", "values": [
      {"smiles": "CCn1cc(C(=O)NCCC(=O)NCCO)c(=O)c2cc3c(cc21)OCO3", "activity change, negative = inhibition": "16.2% (inactive)"},
      {"smiles": "CC(C)CN(C(=O)Cn1c(=O)cnc2ccccc21)C1CCS(=O)(=O)C1", "note": "(centres undefined)", "activity change, negative = inhibition": "13.7% (inactive)"},
      {"smiles": "Cc1sc2ncn(CC(=O)NCCCC(=O)N(C)Cc3ccccc3)c(=O)c2c1C", "activity change, negative = inhibition": "15.5% (inactive)"},
      {"smiles": "COc1ccc(Nc2nc(-c3cccnc3)nc3ccccc23)cn1", "activity change, negative = inhibition": "0% (inactive)"},
      {"smiles": "CC(C)C(NS(=O)(=O)c1cccs1)C(=O)Nc1nc(C(C)(C)C)cs1", "note": "(centres undefined)", "Potency": "11.7 µM (active)"},
      {"smiles": "Cc1cccc(C)c1NC(=O)COC(=O)c1ccccc1O", "activity change, negative = inhibition": "11.5% (inactive)"},
      {"smiles": "Cc1ccc(N(C(=O)c2ccc(CN3CCOCC3)o2)C(C(=O)NCCC(C)C)c2cccs2)c(C)c1", "note": "(centres undefined)", "Potency": "10.4 µM (active)"},
      {"smiles": "COc1ccc(OC)c(-c2csc(NC(=O)COC(=O)C3CC3)n2)c1", "activity change, negative = inhibition": "9.21% (inactive)"},
      {"smiles": "CCOC(=O)c1c(-c2cccc(N)c2)cn2ccccc12", "activity change, negative = inhibition": "10.1% (inactive)"},
      {"smiles": "O=C(c1ccccc1F)N(Cc1ccccc1)Cc1ccccc1", "activity change, negative = inhibition": "-15% (inactive)"},
      {"smiles": "O=C(C1CCCN(S(=O)(=O)c2ccccc2)C1)N1CCN(c2ccc(F)cc2)CC1", "note": "(centres undefined)", "Potency": "13.1 µM (active)"},
      {"smiles": "Cc1cccc(Cn2c(N3CCN(c4ccccc4)CC3)nc3c2c(=O)n(C)c(=O)n3C)c1", "activity change, negative = inhibition": "-26.6% (inactive)"},
      {"smiles": "O=C(Nc1ccc(C(F)(F)F)cc1)c1cccc(-n2cnnn2)c1", "Potency": "10.4 µM (active)"},
      {"smiles": "CCCc1cc(-c2n[nH]c(=S)n2Cc2ccccc2)cs1", "activity change, negative = inhibition": "15% (inactive)"},
      {"smiles": "CCCOc1ccc(NC(=O)C2CCCNC2=O)cc1", "note": "(centres undefined)", "activity change, negative = inhibition": "24.6% (inactive)"},
      {"smiles": "CC1CCN(C(=O)CCc2nnc3ccc(NCc4ccco4)nn23)CC1", "activity change, negative = inhibition": "0% (inactive)"},
      {"smiles": "CCc1ccc2[nH]c(=O)c(Cc3ccccc3)c(O)c2c1", "activity change, negative = inhibition": "-10.4% (inactive)"},
      {"smiles": "O=c1[nH]c(CSc2ccccc2)nc2c1oc1ccccc12", "Potency": "10.4 µM (active)"},
      {"smiles": "COc1ccc(C(=O)CC(=O)c2ccc(C)cc2)c(O)c1", "activity change, negative = inhibition": "-27% (inactive)"},
      {"smiles": "Cc1c(C(C)(C)O)[nH]c2ccc(C#N)cc12", "activity change, negative = inhibition": "25.6% (inactive)"},
      {"smiles": "O=C(C(c1ccccc1)c1ccccc1)N1CCN(CC(O)COc2ccccc2)CC1", "note": "(centres undefined)", "Potency": "10.4 µM (active)"},
      {"smiles": "Cc1ccc(C(=O)CS(C)(=O)=O)cc1", "activity change, negative = inhibition": "29.6% (inactive)"},
      {"smiles": "CCCCNC(=O)c1onc(CSc2cccc(OC)c2)c1C(=O)O", "activity change, negative = inhibition": "18.7% (inactive)"},
      {"smiles": "N#CCN(C(=O)COC(=O)C1CC2CCCC(C1)C2=O)c1ccccc1", "note": "(centres undefined)", "activity change, negative = inhibition": "-0.813% (inactive)"},
      {"smiles": "CC(=O)c1cc(-c2ccccc2)n(CC(=O)NC2CCCCC2)c1C", "activity change, negative = inhibition": "-4.84% (inactive)"},
      {"smiles": "Cc1ccc(-c2ccnc3[nH]n(-c4ccccc4)c(=O)c23)cc1", "activity change, negative = inhibition": "35.7% (inactive)"},
      {"smiles": "Cc1cc(CNC(=O)c2cccc([N+](=O)[O-])c2)c2ccccc2n1", "activity change, negative = inhibition": "36.5% (inactive)"},
      {"smiles": "CC1CCCCN1C(=O)CCS(=O)(=O)Cc1ccccc1", "note": "(centres undefined)", "activity change, negative = inhibition": "11.6% (inactive)"},
      {"smiles": "COC(=O)C(C)Oc1ccc2c(-c3cccc([N+](=O)[O-])c3)cc(=O)oc2c1", "note": "(centres undefined)", "activity change, negative = inhibition": "0.049% (inactive)"},
      {"smiles": "COc1cccc(NC(=O)c2cc(S(=O)(=O)N3CCc4ccccc43)cn2C)c1", "activity change, negative = inhibition": "23.7% (inactive)"},
      {"smiles": "COc1ccc(OC)c(NC(=O)c2cccc(S(=O)(=O)N3CCN(C(C)=O)CC3)c2)c1", "activity change, negative = inhibition": "-22.4% (inactive)"},
      {"smiles": "CCOc1ncccc1C(=O)OCC(=O)N1c2ccccc2CC1C", "note": "(centres undefined)", "activity change, negative = inhibition": "7.69% (inactive)"},
      {"smiles": "CCN(CC)CCCNC(=S)N(CCO)Cc1cc2cc3c(cc2[nH]c1=O)OCO3", "activity change, negative = inhibition": "26.3% (inactive)"},
      {"smiles": "Cc1cc(Nc2ccc(C(=O)N3CCCCC3)cc2)c2cccc(C)c2n1", "activity change, negative = inhibition": "12.9% (inactive)"},
      {"smiles": "COc1ccc(-n2nnnc2SCc2nc(N)nc(N3CCOCC3)n2)cc1", "activity change, negative = inhibition": "34.6% (inactive)"},
      {"smiles": "O=C1CC(NNc2ccccc2)C(=O)N1c1cccc(Cl)c1", "note": "(centres undefined)", "activity change, negative = inhibition": "18.9% (inactive)"},
      {"smiles": "Cc1cccc(C(=O)NCC(=O)OCC(=O)N2CC3(C)CC2CC(C)(C)C3)c1", "note": "(centres undefined)", "activity change, negative = inhibition": "-0.955% (inactive)"},
      {"smiles": "CCCCc1nc2cc(C(=O)NCCc3cnn(C)c3)ccc2o1", "activity change, negative = inhibition": "18.3% (inactive)"},
      {"smiles": "COc1ccc(CNC(=O)CN(C(=O)c2csnn2)c2cnc3ccccc3c2)cc1", "activity change, negative = inhibition": "13.2% (inactive)"},
      {"smiles": "CCC(C)(C)n1nnnc1C(c1cccs1)N1CCN(c2nc3ccccc3s2)CC1", "note": "(centres undefined)", "Potency": "11.7 µM (active)"},
      {"smiles": "N#Cc1cccc(OC(=O)c2ccc3c(=O)n4c(nc3c2)CCC4)c1", "activity change, negative = inhibition": "6.32% (inactive)"},
      {"smiles": "O=C(O)c1cc(S(=O)(=O)N(Cc2ccccc2)c2ccccc2)ccc1Cl", "activity change, negative = inhibition": "0.616% (inactive)"},
      {"smiles": "CC(CC(=O)Nc1ccc(F)cc1F)S(=O)(=O)c1ccc2c(c1)NC(=O)CO2", "note": "(centres undefined)", "activity change, negative = inhibition": "3.89% (inactive)"},
      {"smiles": "Cc1ccc(NS(=O)(=O)c2ccc(F)cc2)nc1", "activity change, negative = inhibition": "-3.15% (inactive)"},
      {"smiles": "COc1ccc(CNC(=O)c2ccc(Br)s2)cc1OC", "activity change, negative = inhibition": "62.7% (inactive)"},
      {"smiles": "COCCNC(=S)N(Cc1cccnc1)Cc1ccc(OC)c(OC)c1", "activity change, negative = inhibition": "-3.14% (inactive)"},
      {"smiles": "COc1ccc(CCN(Cc2cc3cccc(C)c3[nH]c2=O)C(=O)N2CCCC2)cc1OC", "Potency": "8.28 µM (active)"},
      {"smiles": "COc1cc(OC)c(C(=O)NC2CCCCCC2)cc1OC", "activity change, negative = inhibition": "0.054% (inactive)"},
      {"smiles": "CC(C)CCN1CCN=C1N(C)C", "activity change, negative = inhibition": "37% (inactive)"},
      {"smiles": "COc1cc(C(=O)NCC2(c3ccccc3)CCCC2)ccc1OC(C)C", "Potency": "14.7 µM (active)"},
      {"smiles": "CCC(C)(C)NC(=O)C(c1cccn1C)N(Cc1ccc(C)cc1)C(=O)Cn1nnc2ccccc21", "note": "(centres undefined)", "activity change, negative = inhibition": "-9.89% (inactive)"},
      {"smiles": "C/C(N)=C(/C#N)C(=O)COC(=O)C1=NN(c2ccccc2)C(=O)CC1", "activity change, negative = inhibition": "27.2% (inactive)"},
      {"smiles": "CC1=C(C/C=C(\\C)CCCC(C)CCCC(C)CCCC(C)C)C(=O)c2ccccc2C1=O", "note": "(centres undefined)", "Potency": "10.7 µM (active)"},
      {"smiles": "CC1(C)O[C@@H]2[C@H](O1)[C@@H](COS(=O)(=O)O)O[C@H]2n1ccc(=O)[nH]c1=O", "activity change, negative = inhibition": "26.7% (inactive)"},
      {"smiles": "CCN1C(=O)[C@H]2[C@@H](c3ccc(SC4CCCCC4)c(OC)c3)N[C@@](Cc3ccccc3)(C(=O)OC)[C@H]2C1=O", "Potency": "2.08 µM (active)"},
      {"smiles": "CC1(C)C(C=C(Cl)Cl)C1C(=O)NC(O)C(=O)c1ccccc1", "note": "(centres undefined)", "activity change, negative = inhibition": "9.03% (inactive)"},
      {"smiles": "O=C(CSc1ccc(-c2ccco2)nn1)Nc1cccc(F)c1", "activity change, negative = inhibition": "20% (inactive)"},
      {"smiles": "COc1ccccc1NC(=S)NC(=O)C(C)C", "activity change, negative = inhibition": "-16.3% (inactive)"},
      {"smiles": "COCCn1cnc2c1c(=O)n(CC(=O)NN)c(=O)n2Cc1ccccc1", "activity change, negative = inhibition": "-4.05% (inactive)"},
      {"smiles": "NC(=O)c1oc2ccccc2c1NC(=O)Cc1ccccc1", "activity change, negative = inhibition": "-26.8% (inactive)"},
      {"smiles": "C[C@@H]1NC(=O)[C@@]2(C)[C@@H](c3ccccc3)[C@H]3COc4ccccc4[C@@H]3N2C1=O", "activity change, negative = inhibition": "5.3% (inactive)"},
      {"smiles": "O=C(COC(=O)CNS(=O)(=O)c1ccc(F)c(F)c1F)NC1CCCC1", "activity change, negative = inhibition": "28.8% (inactive)"},
      {"smiles": "CC[C@@H](C)[C@H](NC(=O)CCc1c(C)c2cc3c4c(oc3c(C)c2oc1=O)CCCC4)C(=O)O", "activity change, negative = inhibition": "12% (inactive)"},
      {"smiles": "CCOC(=O)c1c(-c2ccccc2)oc2ccc(OC(=O)N(C)C)cc12", "activity change, negative = inhibition": "-29.3% (inactive)"}
    ]}
  ]
}
